# From publication PMC8384837, “Expanding the binding specificity for RNA recognition by a PUF domain”
# Tests used:
# Assay in all cases: yeast three-hybrid, YBZ-1, SC-Leu-His + 0.5 mM 3-AT, 4 days
# Conditions in all cases: tags: N-Gal4 AD-HA kept; label: inside an RPR1-promoter hybrid RNA with tandem MS2 sites; ssRNA
# PUM1 PUF domain R5-RAG = PUM1 PUF domain R5-RAG (Homo sapiens, UniProt Q14671 828-1176, C1007R;R1008A;Q1011G)
# In short: (§1)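 Pumilio-1 PUF domain libraries, randomized at the three base-contacting residues of each repeat, were co-expressed with matching RNA elements from a centromeric plasmid in strain YBZ-1, which carries a LexA–MS2 coat fusion and a HIS3 reporter. Transformants grew for four days on SC-Leu (input) or on SC-Leu-His + 0.5 mM 3-AT (selection), and the repeat regions were PCR-amplified and Illumina-sequenced. The interaction score is the log change in variant frequency from input to selection. That logarithm is base 2, with a pseudocount of 1 where a variant was absent.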
# PUM1 PUF domain R5-RRK = PUM1 PUF domain R5-RRK (Homo sapiens, UniProt Q14671 828-1176, C1007R;Q1011K)
# In short: as §1
# PUM1 PUF domain R3-RVR = PUM1 PUF domain R3-RVR (Homo sapiens, UniProt Q14671 828-1176, C935R;R936V;Q939R)
# In short: as §1
# PUM1 PUF domain R3-IFG = PUM1 PUF domain R3-IFG (Homo sapiens, UniProt Q14671 828-1176, C935I;R936F;Q939G)
# In short: as §1
# PUM1 PUF domain R3-PFL = PUM1 PUF domain R3-PFL (Homo sapiens, UniProt Q14671 828-1176, C935P;R936F;Q939L)
# In short: as §1
# PUM1 PUF domain R4-MPV = PUM1 PUF domain R4-MPV (Homo sapiens, UniProt Q14671 828-1176, N971M;H972P;Q975V)
# In short: as §1
# PUM1 PUF domain R8-SYR = PUM1 PUF domain R8-SYR (Homo sapiens, UniProt Q14671 828-1176, N1122S;Q1126R)
# In short: as §1
# PUM1 PUF domain R3-GWD = PUM1 PUF domain R3-GWD (Homo sapiens, UniProt Q14671 828-1176, C935G;R936W;Q939D)
# In short: as §1
# PUM1 PUF domain R6-GWC = biological target: T1, PUM1 PUF domain R6-GWC (Homo sapiens, UniProt Q14671 828-1176, N1043G;Y1044W;Q1047C)
# T1 sequence: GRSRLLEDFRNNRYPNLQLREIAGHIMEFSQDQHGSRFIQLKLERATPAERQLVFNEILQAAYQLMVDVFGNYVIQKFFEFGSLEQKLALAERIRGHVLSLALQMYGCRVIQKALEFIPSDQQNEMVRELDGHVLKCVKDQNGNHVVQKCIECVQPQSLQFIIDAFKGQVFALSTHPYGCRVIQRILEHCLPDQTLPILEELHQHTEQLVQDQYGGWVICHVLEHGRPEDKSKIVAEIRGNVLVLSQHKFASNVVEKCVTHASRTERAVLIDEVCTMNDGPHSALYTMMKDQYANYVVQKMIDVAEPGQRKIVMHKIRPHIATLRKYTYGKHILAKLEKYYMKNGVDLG
# In short: as §1
# PUM1 PUF domain R3-TAQ = PUM1 PUF domain R3-TAQ (Homo sapiens, UniProt Q14671 828-1176, C935T;R936A)
# In short: as §1
# PUM1 PUF domain R3-DYE = PUM1 PUF domain R3-DYE (Homo sapiens, UniProt Q14671 828-1176, C935D;R936Y;Q939E)
# In short: as §1
# PUM1 PUF domain R5-QGR = PUM1 PUF domain R5-QGR (Homo sapiens, UniProt Q14671 828-1176, C1007Q;R1008G;Q1011R)
# In short: as §1
# PUM1 PUF domain R5-ATR = PUM1 PUF domain R5-ATR (Homo sapiens, UniProt Q14671 828-1176, C1007A;R1008T;Q1011R)
# In short: as §1
# PUM1 PUF domain R5-DMR = PUM1 PUF domain R5-DMR (Homo sapiens, UniProt Q14671 828-1176, C1007D;R1008M;Q1011R)
# In short: as §1
# PUM1 PUF domain R5-KYR = PUM1 PUF domain R5-KYR (Homo sapiens, UniProt Q14671 828-1176, C1007K;R1008Y;Q1011R)
# In short: as §1
# PUM1 PUF domain R5-KAG = PUM1 PUF domain R5-KAG (Homo sapiens, UniProt Q14671 828-1176, C1007K;R1008A;Q1011G)
# In short: as §1
# PUM1 PUF domain R7-LPT = PUM1 PUF domain R7-LPT (Homo sapiens, UniProt Q14671 828-1176, S1079L;N1080P;E1083T)
# In short: as §1
# PUM1 PUF domain R2-EWE = PUM1 PUF domain R2-EWE (Homo sapiens, UniProt Q14671 828-1176, N899E;Y900W;Q903E)
# In short: as §1
# PUM1 PUF domain R3-YFE = PUM1 PUF domain R3-YFE (Homo sapiens, UniProt Q14671 828-1176, C935Y;R936F;Q939E)
# In short: as §1
# PUM1 PUF domain R1-RTW = PUM1 PUF domain R1-RTW (Homo sapiens, UniProt Q14671 828-1176, S863R;R864T;Q867W)
# In short: as §1
sequence,measurement,setting,value
GGCUAGAACUAGUGGAUCCCCCGGCGCCCGGCGGCUCGAGCCCGGGUAAGUGUUAAUAGUCUGCAUGCCGCCGGGCGCCAUGCCUGCAGGUCGACUCUAGAAAACAUG,binding signal,PUM1 PUF domain R5-RAG,3.37 log2 enrichment (interaction score)
same,binding signal,PUM1 PUF domain R5-RRK,4.7 log2 enrichment (interaction score)
GGCUAGAACUAGUGGAUCCCCCGGCGCCCGGCGGCUCGAGCCCGGGUAAGUGUGAAUAGUCUGCAUGCCGCCGGGCGCCAUGCCUGCAGGUCGACUCUAGAAAACAUG,binding signal,PUM1 PUF domain R5-RAG,0.18 log2 enrichment (interaction score)
same,binding signal,PUM1 PUF domain R5-RRK,1.4 log2 enrichment (interaction score)
GGCUAGAACUAGUGGAUCCCCCGGCGCCCGGCGGCUCGAGCCCGGGUAAGUGUAAUUAGUCUGCAUGCCGCCGGGCGCCAUGCCUGCAGGUCGACUCUAGAAAACAUG,binding signal,PUM1 PUF domain R3-RVR,4.85 log2 enrichment (interaction score)
same,binding signal,PUM1 PUF domain R3-IFG,3.79 log2 enrichment (interaction score)
same,binding signal,PUM1 PUF domain R3-PFL,4.55 log2 enrichment (interaction score)
GGCUAGAACUAGUGGAUCCCCCGGCGCCCGGCGGCUCGAGCCCGGGUAAGUGUAUAUAGUCUGCAUGCCGCCGGGCGCCAUGCCUGCAGGUCGACUCUAGAAAACAUG,binding signal,PUM1 PUF domain R4-MPV,3.02 log2 enrichment (interaction score)
GGCUAGAACUAGUGGAUCCCCCGGCGCCCGGCGGCUCGAGCCCGGGUAAGUGUAAAUAGUCUGCAUGCCGCCGGGCGCCAUGCCUGCAGGUCGACUCUAGAAAACAUG,binding signal,PUM1 PUF domain R8-SYR,4.42 log2 enrichment (interaction score)
same,binding signal,PUM1 PUF domain R3-GWD,5.07 log2 enrichment (interaction score)
same,binding signal,PUM1 PUF domain R6-GWC,2.76 log2 enrichment (interaction score)
same,binding signal,PUM1 PUF domain R3-TAQ,4.25 log2 enrichment (interaction score)
same,binding signal,PUM1 PUF domain R3-DYE,3.76 log2 enrichment (interaction score)
same,binding signal,PUM1 PUF domain R5-RAG,0.1 log2 enrichment (interaction score)
same,binding signal,PUM1 PUF domain R5-RRK,1.82 log2 enrichment (interaction score)
same,binding signal,PUM1 PUF domain R3-IFG,3.21 log2 enrichment (interaction score)
same,binding signal,PUM1 PUF domain R4-MPV,2.14 log2 enrichment (interaction score)
same,binding signal,PUM1 PUF domain R3-PFL,3.64 log2 enrichment (interaction score)
GGCUAGAACUAGUGGAUCCCCCGGCGCCCGGCGGCUCGAGCCCGGGUAAGUGUCAAUAGUCUGCAUGCCGCCGGGCGCCAUGCCUGCAGGUCGACUCUAGAAAACAUG,binding signal,PUM1 PUF domain R5-QGR,3.22 log2 enrichment (interaction score)
same,binding signal,PUM1 PUF domain R5-ATR,3.13 log2 enrichment (interaction score)
same,binding signal,PUM1 PUF domain R5-DMR,3.01 log2 enrichment (interaction score)
same,binding signal,PUM1 PUF domain R5-KYR,2.48 log2 enrichment (interaction score)
same,binding signal,PUM1 PUF domain R5-RAG,3.6 log2 enrichment (interaction score)
same,binding signal,PUM1 PUF domain R5-RRK,4.43 log2 enrichment (interaction score)
same,binding signal,PUM1 PUF domain R5-KAG,2.58 log2 enrichment (interaction score)
GGCUAGAACUAGUGGAUCCCCCGGCGCCCGGCGGCUCGAGCCCGGGUAAGCGUAAAUAGUCUGCAUGCCGCCGGGCGCCAUGCCUGCAGGUCGACUCUAGAAAACAUG,binding signal,PUM1 PUF domain R8-SYR,4.37 log2 enrichment (interaction score)
GGCUAGAACUAGUGGAUCCCCCGGCGCCCGGCGGCUCGAGCCCGGGUAAGUUUAAAUAGUCUGCAUGCCGCCGGGCGCCAUGCCUGCAGGUCGACUCUAGAAAACAUG,binding signal,PUM1 PUF domain R7-LPT,3.22 log2 enrichment (interaction score)
GGCUAGAACUAGUGGAUCCCCCGGCGCCCGGCGGCUCGAGCCCGGGUAAGUGUAAAGAGUCUGCAUGCCGCCGGGCGCCAUGCCUGCAGGUCGACUCUAGAAAACAUG,binding signal,PUM1 PUF domain R2-EWE,3.45 log2 enrichment (interaction score)
GGCUAGAACUAGUGGAUCCCCCGGCGCCCGGCGGCUCGAGCCCGGGUAAGUGUAAGUAGUCUGCAUGCCGCCGGGCGCCAUGCCUGCAGGUCGACUCUAGAAAACAUG,binding signal,PUM1 PUF domain R3-RVR,1.73 log2 enrichment (interaction score)
same,binding signal,PUM1 PUF domain R3-YFE,5.72 log2 enrichment (interaction score)
same,binding signal,PUM1 PUF domain R3-IFG,5.86 log2 enrichment (interaction score)
GGCUAGAACUAGUGGAUCCCCCGGCGCCCGGCGGCUCGAGCCCGGGUAAGUGUAAAUUGUCUGCAUGCCGCCGGGCGCCAUGCCUGCAGGUCGACUCUAGAAAACAUG,binding signal,PUM1 PUF domain R1-RTW,3 log2 enrichment (interaction score)
